Data taken from PubChem BioAssay (NCI).
The panel holds about 79,000 compounds, 15% with a hit somewhere; the sample as a whole holds those more often. Activity calls are given as the source filed them. Rule as the data show it: active = growth inhibition above about 70%; inactive = the rest.

Tests used:
[1] = NCI Yeast Anticancer Drug Screen. Data for the rad52 strain (AID 147);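 also: 0% = growth of vehicle-treated control cultures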; settings: S. cerevisiae rad52 mutant growth inhibition, stronger effect = higher value
Method in brief: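 Inhibition of yeast growth, referenced to vehicle controls, was the measured output for a strain with defective DNA damage repair.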

[2] = NCI Yeast Anticancer Drug Screen. Data for the wt1 strain (AID 149);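 also: 0% = growth of vehicle-treated wt1 cultures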; settings: S. cerevisiae wt1 strain (SPY 50644) growth inhibition, stronger effect = higher value
Method in brief: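 wt1 yeast, compound-treated; % growth inhibition vs vehicle control.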

[3] = NCI Yeast Anticancer Drug Screen. Data for the rad50EPP+ strain (AID 151);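 also: 0% = growth of vehicle-treated control cultures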; settings: S. cerevisiae rad50 mutant strain, stronger effect = higher value
Method in brief: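 Genetically defined yeast (rad50EPP+, DNA damage repair alteration) is grown with compound, and inhibition of growth is expressed relative to vehicle-treated controls.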

[4] = NCI Yeast Anticancer Drug Screen. Data for the rad50 strain (AID 155);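 also: 0% = growth of vehicle-only cultures of the same strain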; settings: S. cerevisiae rad50 strain growth inhibition, stronger effect = higher value
Method in brief: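 Genetically altered yeast (DNA repair pathway); compound treatment; growth inhibition vs vehicle ctrl.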

[5] = NCI Yeast Anticancer Drug Screen. Data for the mec2-1 strain (AID 157); settings: S. cerevisiae mec2-1 strain, stronger effect = higher value
Method in brief: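 Each compound was tested on mec2-1 yeast, a strain altered in DNA damage repair or cell cycle control. Growth inhibition is reported relative to vehicle.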

[6] = NCI Yeast Anticancer Drug Screen. Data for the rad14 strain (AID 159);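 also: 0% = growth of vehicle-treated control cultures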; settings: S. cerevisiae rad14 strain growth inhibition, stronger effect = higher value
Method in brief: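 Test compounds were applied to a repair-deficient yeast strain. Its growth was then compared with that of cultures given vehicle alone, and inhibition was expressed relative to those controls.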

[7] = NCI Yeast Anticancer Drug Screen. Data for the sgs1 mgt1 strain (AID 161);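 also: 0% = growth of cultures given vehicle only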; settings: S. cerevisiae sgs1 mgt1 strain, stronger effect = higher value
Method in brief: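 Read-out: growth inhibition vs vehicle controls. Cells: mutant yeast strain deficient in DNA damage repair.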

[8] = NCI Yeast Anticancer Drug Screen. Data for the CLN2oe strain (AID 163);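 also: 0% = growth of vehicle-only control cultures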; settings: S. cerevisiae CLN2oe strain, stronger effect = higher value
Method in brief: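 First, the altered yeast strain was treated with each compound; second, its growth was measured; finally, inhibition was derived by comparison with vehicle controls.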

[9] = NCI Yeast Anticancer Drug Screen. Data for the cln2 rad14 strain (AID 165);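 also: 0% = growth equal to vehicle treated cultures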; settings: S. cerevisiae cln2 rad14 strain, stronger effect = higher value
Method in brief: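 Test compounds were added to cln2 rad14 yeast cultures; inhibition of growth was then determined by comparison with vehicle treatment.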

[10] = NCI Yeast Anticancer Drug Screen. Data for the bub3 strain (AID 167); settings: S. cerevisiae bub3 mutant strain, stronger effect = higher value
Method in brief: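 Yeast carrying a defined mutation is treated with each compound, and growth is compared with that of vehicle-exposed cells to give inhibition.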

[11] = NCI Yeast Anticancer Drug Screen. Data for the wt2 strain (AID 169);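 also: 0% = growth of vehicle-treated yeast cultures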; settings: S. cerevisiae wt2 strain growth inhibition, stronger effect = higher value
Method in brief: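 The panel's yeast strains carry defined changes in DNA repair or cell cycle genes. Each strain is grown with compound, and growth loss is scored relative to vehicle.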

[12] = NCI Yeast Anticancer Drug Screen. Data for the mlh1 strain (AID 171);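 also: 0% = growth of vehicle-treated control cultures of the same strain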; settings: S. cerevisiae mlh1 strain growth inhibition, stronger effect = higher value
Method in brief: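 Inhibition values reflect reduced yeast growth in the presence of compound, referenced to vehicle controls, using a strain chosen for its alteration in DNA repair or cell cycle control.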

[13] = NCI Yeast Anticancer Drug Screen. Data for the sgs1 strain (AID 173);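 also: 0% = growth of vehicle-only control cultures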; settings: S. cerevisiae sgs1 mutant, stronger effect = higher value
Method in brief: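 Vehicle-treated cultures served as reference for growth inhibition of a yeast strain altered in DNA damage repair or cell cycle control after compound exposure.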

[14] = NCI Yeast Anticancer Drug Screen. Data for the mlh1 rad18 strain (AID 175); settings: S. cerevisiae mlh1 rad18 strain growth inhibition, stronger effect = higher value
Method in brief: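 Inhibition values reflect reduced growth of mutant yeast versus vehicle-treated controls following compound exposure; the mutations affect DNA damage repair.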

[15] = NCI Yeast Anticancer Drug Screen. Data for the rad18 strain (AID 177); settings: S. cerevisiae rad18 mutant growth inhibition, stronger effect = higher value
Method in brief: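 Steps: expose repair-mutant yeast to compound; measure growth; express as inhibition relative to vehicle control.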

[16] = at 5.0 µM (retest, dose inferred, filed as 0.5)
[17] = at 50.0 µM (retest, dose inferred, filed as 5.0)

Measured: growth inhibition

CCOP1(=O)C=C(Sc2ccc([N+](=O)[O-])cc2[N+](=O)[O-])C(C)(C)O1 (stereo unspecified)
active: [1]; at 100.0 µM 84% | [4]; at 100.0 µM 83% | [5]; at 100.0 µM 87% | [10]; at 100.0 µM 92% | [11]; at 100.0 µM 72% | [12]; at 100.0 µM 83% | [13]; at 100.0 µM 84% | [15]; at 100.0 µM 92%
inactive: [1]; at 1.2 µM 2% | [1]; at 3.7 µM 6% | [1]; at 11.0 µM 16% | [1]; at 33.0 µM 39% | [2]; at 1.2 µM 2% | [2]; at 3.7 µM 2% | [2]; at 11.0 µM 6% | [2]; at 33.0 µM 4% | [2]; at 100.0 µM 31% | [3]; at 1.2 µM -4% | [3]; at 3.7 µM -3% | [3]; at 11.0 µM -2% | [3]; at 33.0 µM 13% | [3]; at 100.0 µM 53% | [4]; at 1.2 µM 2% | [4]; at 3.7 µM 9% | [4]; [16] 28% | [4]; at 11.0 µM 16% | [4]; at 33.0 µM 37% | [4]; [17] 40% | [4]; at 50.0 µM 51.4% | [5]; at 1.2 µM 7% | [5]; at 3.7 µM 12% | [5]; [16] 27% | [5]; at 11.0 µM 18% | [5]; at 33.0 µM 41% | [5]; [17] 41% | [5]; at 50.0 µM 8.65% | [6]; at 1.2 µM 1% | [6]; at 3.7 µM 3% | [6]; at 11.0 µM 9% | [6]; at 33.0 µM 20% | [6]; at 100.0 µM 43% | [7]; [16] 23% | [7]; [17] 38% | [7]; at 50.0 µM 33% | [8]; at 1.2 µM 3% | [8]; at 3.7 µM 0% | [8]; at 11.0 µM 1% | [8]; at 33.0 µM 11% | [8]; at 100.0 µM 37% | [9]; [16] 7% | [9]; [17] 44% | [9]; at 50.0 µM 26.1% | [10]; at 1.2 µM 5% | [10]; at 3.7 µM 7% | [10]; [16] 11% | [10]; at 11.0 µM 16% | [10]; at 33.0 µM 40% | [10]; [17] 31% | [10]; at 50.0 µM 1.9% | [11]; at 1.2 µM 4% | [11]; at 3.7 µM 8% | [11]; at 11.0 µM 12% | [11]; at 33.0 µM 25% | [12]; at 1.2 µM 3% | [12]; at 3.7 µM 7% | [12]; at 11.0 µM 14% | [12]; at 33.0 µM 31% | [13]; at 1.2 µM 3% | [13]; at 3.7 µM 6% | [13]; at 11.0 µM 13% | [13]; at 33.0 µM 37% | [14]; [16] 25% | [14]; [17] 60% | [14]; at 50.0 µM 42.2% | [15]; at 1.2 µM 0% | [15]; at 3.7 µM 9% | [15]; at 11.0 µM 28% | [15]; at 33.0 µM 66%

CCOC(=O)CNC(=O)c1[nH]cnc1/N=N/N(C)C
inactive: [1]; at 1.2 µM -12% | [1]; at 3.7 µM -11% | [1]; at 11.0 µM -12% | [1]; at 33.0 µM 6% | [2]; at 1.2 µM 8% | [2]; at 3.7 µM 9% | [2]; at 11.0 µM 12% | [2]; at 33.0 µM 12% | [3]; at 1.2 µM -23% | [3]; at 3.7 µM -21% | [3]; at 11.0 µM -21% | [3]; at 33.0 µM -30% | [3]; at 100.0 µM -13% | [4]; at 1.2 µM -5% | [4]; at 3.7 µM 4% | [4]; [16] -10% | [4]; at 11.0 µM 2% | [4]; at 33.0 µM 5% | [4]; [17] 7% | [5]; at 1.2 µM -8% | [5]; at 3.7 µM -10% | [5]; [16] -7% | [5]; at 11.0 µM -8% | [5]; at 33.0 µM -6% | [5]; [17] -17% | [6]; at 1.2 µM 2% | [6]; at 3.7 µM 2% | [6]; at 11.0 µM 1% | [6]; at 33.0 µM 1% | [7]; [16] -12% | [7]; [17] -7% | [8]; at 1.2 µM 26% | [8]; at 3.7 µM 23% | [8]; at 11.0 µM 17% | [8]; at 33.0 µM 44% | [9]; [16] -1% | [9]; [17] 35% | [10]; at 1.2 µM 22% | [10]; at 3.7 µM 31% | [10]; [16] 3% | [10]; at 11.0 µM 29% | [10]; at 33.0 µM 62% | [11]; at 1.2 µM -2% | [11]; at 3.7 µM 1% | [11]; at 11.0 µM 0% | [11]; at 33.0 µM 1% | [12]; at 1.2 µM 13% | [12]; at 3.7 µM 5% | [12]; at 11.0 µM 4% | [12]; at 33.0 µM 2% | [13]; at 1.2 µM 10% | [13]; at 3.7 µM 1% | [13]; at 11.0 µM -2% | [13]; at 33.0 µM 9% | [14]; [16] -30% | [14]; [17] 59% | [15]; at 1.2 µM 0% | [15]; at 3.7 µM -11% | [15]; at 11.0 µM -13% | [15]; at 33.0 µM -3%
active: [1]; at 100.0 µM 98% | [2]; at 100.0 µM 98% | [4]; at 50.0 µM 89.6% | [4]; at 100.0 µM 97% | [5]; at 50.0 µM 90.3% | [5]; at 100.0 µM 98% | [6]; at 100.0 µM 97% | [7]; at 50.0 µM 89.5% | [8]; at 100.0 µM 98% | [9]; at 50.0 µM 90.5% | [10]; [17] 96% | [10]; at 50.0 µM 91.4% | [10]; at 100.0 µM 98% | [11]; at 100.0 µM 97% | [12]; at 100.0 µM 98% | [13]; at 100.0 µM 98% | [14]; at 50.0 µM 71.5% | [15]; at 100.0 µM 98%
